Data published in PubChem BioAssay (NCATS).
Results filed as inconclusive are left out. Activity calls are given as the source filed them. Calls follow the shape of the dose curve; as a rule, active = well fitted curve in the direction sought with a large enough effect; inconclusive = small, poorly fitted or top-dose-only effect, or another doubt; inactive = no such curve, though single readings can be large; an effect the other way counts as inactive or inconclusive.

Experiments:
[1] = BET inhibitor-based combinations targeting novel dependencies in MECOM-rearranged (r) AML: SET-2 cell line (AID 2202231); settings: SET-2 AML cells viability, CellTiter-Glo luminescence, 48 h; viability: hits give low values, concentration not given here; also: nearly all actives have a fitted effect of over 35% in size; also: potency is read from the fitted curve at half-maximal effect;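 as to viability: plate controls were DMSO treated cells for no effect and wells without cells for full effect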
Outline: (§1)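 A 48 hr incubation preceded viability reading by CellTiter-Glo, with 15 min room-temperature development. Dose series had 11 points; normalization used DMSO and empty wells; AUC was computed and mean-centered per line as Z-AUC.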

[2] = BET inhibitor-based combinations targeting novel dependencies in MECOM-rearranged (r) AML: OCI-AML3 cell line (AID 2202232); settings: Potency: OCI-AML3 viability; also: nearly all actives have a fitted effect of over 35% in size; also: potency is read from the fitted curve at half-maximal effect
Outline: as §1

[3] = BET inhibitor-based combinations targeting novel dependencies in MECOM-rearranged (r) AML: MV-4-11 cell line (AID 2202233); also: potency is read from the fitted curve at half-maximal effect; nearly all actives have a fitted effect of over 45% in size
Outline: (§2)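 Each compound is tested in an 11-point concentration series against 500 seeded cells/well for 48 hr. The luminescent viability signal is normalized to DMSO and blank wells, then reduced to AUC and a cell-line-centred Z-AUC.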

[4] = BET inhibitor-based combinations targeting novel dependencies in MECOM-rearranged (r) AML: HNT-34 cell line (AID 2202234); also: potency is read from the fitted curve at half-maximal effect; nearly all actives have a fitted effect of over 35% in size
Outline: as §2

[5] = target: Retinaldehyde dehydrogenase 3 (Homo sapiens) (UniProt P47895); experiment: qHTS for Inhibitors of the Aldehyde Dehydrogenase Family (ALDH1A3) Primary screen (AID 2061315); also: potency is read from the fitted curve at half-maximal effect
[6] = BET inhibitor-based combinations targeting novel dependencies in MECOM-rearranged (r) AML: UCSD-AML1 cell line (AID 2202235); also: potency is read from the fitted curve at half-maximal effect; nearly all actives have a fitted effect of over 40% in size
Outline: as §2

[7] = BET inhibitor-based combinations targeting novel dependencies in MECOM-rearranged (r) AML: AML-191 cell line (AID 2202236; also: nearly all actives have a fitted effect of over 35% in size; also: potency is read from the fitted curve at half-maximal effect)
Outline: as §1

[8] = target: Aldehyde dehydrogenase 1A1 (Homo sapiens) (UniProt P00352); experiment: qHTS for Inhibitors of the Aldehyde Dehydrogenase Family (ALDH1A1) Confirmatory screens (AID 2061316); also: potency is read from the fitted curve at half-maximal effect; nearly all actives have a fitted effect of over 65% in size
[9] = BET inhibitor-based combinations targeting novel dependencies in MECOM-rearranged (r) AML: AML-194 cell line (AID 2202237;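 also: plate controls were vehicle wells for no effect and wells without cells for full effect; nearly all actives have a fitted effect of over 40% in size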)
Outline: as §1

With C=CCNC1=C2CC(C)CC(OC)C(O)C(C)/C=C(\C)C(OC(N)=O)C(OC)/C=C/C=C(\C)C(=O)NC(=CC1=O)C2=O (centres undefined) the Potency [1] was 8.33 µM (active), the Potency [2] was 0.662 µM (active) and the Potency [3] was 0.166 µM (active). For the same compound, the Potency [4] was 3.32 µM (active).
For CN(C)c1ccc(Nc2nc(N)n(C(=O)c3c(F)cccc3F)n2)cc1, the Potency [5] was 14.1 µM (active), the Potency [1] was 18.6 µM (active) and the Potency [2] was 23.5 µM (active). For the same compound, the Potency [3] was 4.17 µM (active), the Potency [4] was 14.8 µM (active) and the Potency [6] was 2.63 µM (active). The Potency [7] was 18.6 µM (active).
In the case of CC(C)Oc1ccc(-c2nc(-c3cccc4c3CC[C@@H]4NCCO)no2)cc1C#N, the viability [1] is reported as 97.4% (inactive).
For CCC(=O)NC[C@H](Cc1ccc(OCCc2nc(-c3ccccc3)oc2C)cc1)N/C(C)=C\C(=O)c1ccc(C(F)(F)F)cc1, the viability [1] was 111% (inactive), the Potency [2] was 20.9 µM (active) and the Potency [3] was 23.5 µM (active).
In the case of CN1CCN(CCCNc2ncc(Cl)c(-c3cc4c(C(=O)NC5CC5)cccc4s3)n2)CC1, the viability [1] is reported as 80.2% (inactive) and the Potency [2] is reported as “inactive”.
For FC(F)(F)c1ccccc1-c1nc(NCc2ccc(-c3ccc(Cl)c(Cl)c3)cc2)c2ccccc2n1, the Potency [5] was “inactive” and the Potency [8] was 20.1 µM (active).
For CC(C)NCCCn1c(Sc2cc(Cl)cc(Cl)c2)nc2c(N)ncnc21, the viability [1] was 98.3% (inactive), the Potency [2] was 10.5 µM (active) and the Potency [3] was 14.8 µM (active).
For COc1cc2c3c(n(CCCNCCO)c(=O)c2cc1OC)-c1cc2c(cc1C3=O)OCO2, the Potency [1] was 0.148 µM (active), the Potency [2] was 0.0934 µM (active) and the Potency [3] was 0.059 µM (active). For the same compound, the Potency [4] was 0.059 µM (active), the Potency [6] was 0.0742 µM (active) and the Potency [7] was 0.166 µM (active).
In the case of NS(=O)(=O)c1ccc(S(=O)(=O)Nc2cccc3c(Cl)c[nH]c23)cc1, the Potency [1] is reported as 14.8 µM (active), the Potency [2] is reported as 2.95 µM (active) and the Potency [3] is reported as 0.59 µM (active). For the same compound, the Potency [4] was 1.32 µM (active) and the Potency [6] was 2.35 µM (active).
With COc1ccc2c(c1)CCc1sc(NC(=O)c3ccc(Br)cc3)nc1-2 the Potency [8] was 10.2 µM (active).
In the case of CN(Cc1ccccc1)C(=O)c1ccc(S(=O)(=O)Nc2ccccc2)cc1, the Potency [5] is reported as “inactive”, the viability [1] is reported as 103% (inactive) and the Potency [2] is reported as “inactive”. For the same compound, the Potency [7] was “inactive” and the Potency [9] was “inactive”.
